Measurements from PubChem BioAssay AID1159580 (chemical genetic matrix, 2015).
The whole screen tested about 5,500 compounds, of which about 2,000 (36%) were called active. Roughly 18% stayed inconclusive and do not appear here. No stated cut-off is given here; in the data, active means normalized growth mostly below about 0.91 (no sharp cut-off); inconclusive means no clear call, values can overlap the other calls; inactive means mostly above about 0.92. Some of the results follow.

Test: chemical genetic growth profiling, strain panel (AID 1159580);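 further: tested at 20 µM; growth read once vehicle control cultures reached saturation at 30 °C; 1 = growth at the plate median or of vehicle wells; lower values mean less growth of the strain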
Conditions: S. cerevisiae deletion strains, growth OD

Measured: normalized growth

N#Cc1nn(-c2c(Cl)cc(C(F)(F)F)cc2Cl)c(N)c1S(=O)C(F)(F)F (stereo not drawn)
active: locus YBR009C, strain hhf1, hits give low values 0.895 | locus YDR137W, strain rgp1, hits give low values 0.576 | locus YDR195W, strain ref2 1.15 [resistant] | locus YLR221C, strain rsa3, hits give low values 0.89 | locus YLR262C, strain YPT6 (second series), hits give low values 0.521 | locus YLR342W, strain FKS1, hits give low values 0.889 | locus YML120C, strain ndi1, hits give low values 0.909
inactive: locus YAL021C, strain ccr4, hits give low values 0.995 | locus YAL026C, strain drs2, hits give low values 0.947 | locus YAL030W, strain snc1, hits give low values 0.986 | locus YBL061C, strain skt5, hits give low values 0.99 | locus YBR023C, strain chs3, hits give low values 1 | locus YBR171W, strain sec66, hits give low values 0.961 | locus YBR231C, strain swc5, hits give low values 1.01 | locus YBR279W, strain paf1, hits give low values 1 | locus YCL011C, strain gbp2, hits give low values 0.951 | locus YCL016C, strain dcc1, hits give low values 1.04 | locus YCL069W, strain vba3, hits give low values 0.998 | locus YCR088W, strain abp1, hits give low values 0.993 | locus YDL005C, strain med2, hits give low values 0.987 | locus YDL040C, strain nat1, hits give low values 0.982 | locus YDR001C, strain nth1, hits give low values 0.992 | locus YDR069C, strain doa4, hits give low values 0.965 | locus YDR159W, strain sac3, hits give low values 0.888 | locus YDR297W, strain sur2, hits give low values 0.961 | locus YDR334W, strain swr1, hits give low values 0.962 | locus YDR335W, strain msn5, hits give low values 1.01 | locus YDR392W, strain spt3, hits give low values 0.785 | locus YEL003W, strain gim4, hits give low values 0.936 | locus YEL037C, strain rad23, hits give low values 0.986 | locus YEL061C, strain CIN8 (second series), hits give low values 0.973 | locus YER015W, strain faa2, hits give low values 0.955 | locus YER016W, strain bim1, hits give low values 1.01 | locus YER111C, strain swi4, hits give low values 1.01 | locus YER155C, strain BEM2 (second series), hits give low values 1.02 | locus YFR010W, strain ubp6, hits give low values 0.939 | locus YGL167C, strain pmr1, hits give low values 0.966 | locus YGL173C, strain kem1, hits give low values 0.979 | locus YGL227W, strain vid30, hits give low values 0.99 | locus YGL240W, strain doc1, hits give low values 0.959 | locus YGL253W, strain hxk2, hits give low values 0.929 | locus YHR013C, strain ard1, hits give low values 1.01 | locus YHR027C, strain rpn1, hits give low values 0.968 | locus YHR030C, strain SLT2, hits give low values 1.01 | locus YHR079C, strain IRE1, hits give low values 1.02 | locus YHR142W, strain chs7, hits give low values 0.956 | locus YJL092W, strain hpr5, hits give low values 0.992 | locus YJL095W, strain BCK1 (second series), hits give low values 0.983 | locus YJL095W, strain BCK1, hits give low values 0.991 | locus YJL115W, strain asf1, hits give low values 0.99 | locus YJL129C, strain trk1, hits give low values 1.01 | locus YJL154C, strain vps35, hits give low values 0.978 | locus YJL164C, strain tpk1, hits give low values 0.926 | locus YJL166W, strain qcr8, hits give low values 0.94 | locus YJR066W, strain TOR1, hits give low values 0.962 | locus YKL160W, strain elf1, hits give low values 1.03 | locus YKR026C, strain gcn3, hits give low values 0.98 | locus YKR091W, strain srl3, hits give low values 0.989 | locus YLL001W, strain dnm1, hits give low values 0.918 | locus YLL026W, hits give low values 0.984 | locus YLL041C, strain sdh2, hits give low values 0.996 | locus YLR027C, strain aat2, hits give low values 0.955 | locus YLR113W, strain HOG1, hits give low values 0.964 | locus YLR258W, strain gsy2, hits give low values 1.01 | locus YLR320W, strain mms22, hits give low values 0.907 | locus YLR357W, strain rsc2, hits give low values 0.979 | locus YLR370C, strain arc18, hits give low values 1.01 | locus YLR384C, strain iki3, hits give low values 1.01 | locus YMR058W, strain fet3, hits give low values 0.952 | locus YMR125W, strain sto1, hits give low values 1.03 | locus YMR129W, hits give low values 1.01 | locus YMR205C, strain PFK2, hits give low values 0.981 | locus YMR231W, strain pep5, hits give low values 0.998 | locus YNL071W, strain lat1, hits give low values 0.978 | locus YNL183C, strain NPR1, hits give low values 0.951 | locus YNL209W, strain ssb2, hits give low values 0.995 | locus YNL248C, strain rpa49, hits give low values 1.01 | locus YNL322C, strain KRE1 (second series), hits give low values 1 | locus YNR049C, strain mso1, hits give low values 1 | locus YOR001W, strain rrp6, hits give low values 0.901 | locus YOR070C, strain gyp1, hits give low values 1 | locus YOR080W, strain dia2, hits give low values 0.991 | locus YOR083W, strain WHI5, hits give low values 0.941 | locus YOR106W, strain vam3, hits give low values 0.981 | locus YOR231W, strain MKK1, hits give low values 1 | locus YOR265W, strain rbl2, hits give low values 0.967 | locus YOR270C, strain vph1, hits give low values 0.794 | locus YOR290C, strain snf2, hits give low values 1.02 | locus YPL051W, strain arl3, hits give low values 1.04 | locus YPL078C, strain atp4, hits give low values 0.99 | locus YPL106C, strain sse1, hits give low values 1.15 | locus YPL240C, strain hsp82, hits give low values 0.996 | locus YPL256C, strain CLN2, hits give low values 1.04
